# Only some compounds are listed: those with a hit (about 1.6% of all), similar ones and a draw of the others.
# S1P4 ag: human S1P4 receptor agonism; actives 0.35% (n = 220,000); S1P4-expressing cell line, agonist reporter assay; O95977; activation, % at 4.98 µM; in the data active = activation above about 11%;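 also: 0% = DMSO vehicle and 100% = reference agonist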
# p97 ATPase inh: human p97 ATPase inhibition; P55072; recombinant p97 ATPase, Kinase-Glo ATP luminescence, 3 h; inhibition, % at 8 µM; actives 0.42% (n = 220,000); AID 1481; in the data active = inhibition above about 15%;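 also: 0% = DMSO vehicle and 100% = wells lacking enzyme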
# Redox H2O2 prof: compounds producing H2O2 with reducing agent – biochemical, NIH compound library profiling, artefact control for MLSCN library redox annotation, primary screen | DTT-dependent redox cycling H2O2, phenol red/HRP absorbance; 100% = 100 µM peroxide control, 0% = buffer | actives 0.03% (n = 200,000) | activation, % at 10 µM;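 active = activation of at least 50% relative to the plate's high and low controls in the primary single-dose screen; inactive = activation below 50%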;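 also: compound incubated with DTT at 0.8 mM final as the reducing agent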
# S1P3 antagonist: antagonists of human S1P3 receptor; Q99500; CHO S1P3 NFAT-BLA reporter, FRET fluorescence, antagonist mode; inhibition, % at 4.98 µM; actives 0.27% (n = 170,000); AID 485;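 active = inhibition above the plate cutoff, the mean inhibition of test wells on that plate plus 3 SD, cut at about 28% in these data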;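 also: cells challenged with S1P at its EC80 of 0.8 µM; blue over green emission ratio from cleaved BLA substrate after 4 h stimulation; 0% = S1P-stimulated wells and 100% = unstimulated DMSO-only wells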
# Target sequence (Q99500 whole entry, looked up): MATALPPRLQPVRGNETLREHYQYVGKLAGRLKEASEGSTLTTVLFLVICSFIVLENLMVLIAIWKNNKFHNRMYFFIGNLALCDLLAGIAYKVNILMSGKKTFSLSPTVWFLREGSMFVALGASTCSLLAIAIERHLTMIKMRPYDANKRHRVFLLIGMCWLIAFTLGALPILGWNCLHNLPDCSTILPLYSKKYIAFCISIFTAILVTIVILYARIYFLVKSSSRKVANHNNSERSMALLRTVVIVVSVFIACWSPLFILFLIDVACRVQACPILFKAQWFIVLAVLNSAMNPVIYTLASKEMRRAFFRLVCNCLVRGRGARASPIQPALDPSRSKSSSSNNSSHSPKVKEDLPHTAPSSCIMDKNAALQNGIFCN
# S1P4 antag: antagonists of human S1P4 receptor. AID 1510. inhibition, % at 4.98 µM. actives 0.26% (n = 220,000). O95977. S1P4-expressing cells, antagonist mode, reporter read-out; in the data active = inhibition above about 29%;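 also: 0% = wells stimulated with agonist and 100% = vehicle wells without agonist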
# Arbovirus inh: arbovirus infection inhibition; arbovirus infection cell-based antiviral screen; inhibition, % at 10 µM; actives 0.37% (n = 200,000); AID 1251; in the data active = inhibition above about 30%
# Active calls of the source: *; . = no result given.
SMILES,S1P4 ag,p97 ATPase inh,Redox H2O2 prof,S1P3 antagonist,S1P4 antag,Arbovirus inh
O=c1oc(-c2cc3ccccc3o2)nc2sc3c(c12)CCCC3,1.8,4.4,0.2,-17.6,-4.6,77.9*
N#CC1=C(N)Oc2cc(N)ccc2C1c1cccnc1 (stereo unspecified),0.8,7.1,0.8,-0.6,5.1,-6.6
CCN(CC(=O)NCc1cccs1)C(=O)c1cccc(S(=O)(=O)N2CCc3ccccc32)c1,-0.7,-3.4,-0.3,1.9,-12.6,9.2
COC(=O)c1ccccc1NC(=O)c1ccc(COc2ccc(C)c(C)c2)o1,2.3,-5.2,2.3,.,-3.7,48.0*
Cc1ccc(C)n1-n1c(C)nc2scc(-c3cccs3)c2c1=O,-0.2,14.8*,-2.3,-10.6,-17.5,-21.9
Fc1ccccc1N1CCN(Cc2nc(-c3ccc(Cl)cc3Cl)no2)CC1,2.1,-5.1,-0.1,-14.9,-0.1,30.9*
COc1ccc(OC)c(N(CC(=O)N2CCN(c3cc(Cl)ccc3C)CC2)S(C)(=O)=O)c1,0.3,-5.8,0.6,4.8,-9.5,40.9*
c1ccc(CN2CCCC3(CCCN(Cc4nc(COc5ccccc5)no4)C3)C2)cc1 (stereo unspecified),0.6,2.1,-1.1,-11.0,12.1,9.0
CCOC(=O)CSC1=Nc2ccccc2C2=NC(CC(=O)NCc3ccc4c(c3)OCO4)C(=O)N12 (stereo unspecified),72.4*,3.9,-0.2,3.7,10.5,6.4
O=C(CCCN1C(=O)/C(=C/c2cccs2)SC1=S)Nc1cccc(C(=O)O)c1,-1.0,-1.1,0.0,0.0,-12.9,38.1*
Cc1ccc(NC(=O)COc2ccc(Br)cc2CO)cc1,1.3,-6.6,0.1,.,1.5,36.4*
NC(=S)c1cc2cc(Br)ccc2oc1=O,-0.7,4.2,-0.1,3.2,5.1,-0.9
CCc1ccc(/C([O-])=C(/C(=S)NCCN2CCOCC2)[n+]2ccccc2)cc1,1.0,-1.1,-1.4,-4.8,-20.9,-3.8
Cc1ccc(C2C=C(c3ccc4c(c3)OCO4)Nc3ncnn32)cc1 (stereo unspecified),1.2,0.6,0.0,21.1,-14.7,84.5*
Nc1nonc1-c1nc2ccccc2n1Cc1ccc(F)cc1Cl,-0.7,4.2,-0.1,78.0*,-12.8,-10.5
COC(=O)c1cn(CC(=O)Nc2ccc(F)cc2)c2ccccc12,-1.6,1.9,-0.9,-8.7,2.0,-7.7
CCNC(=O)NC(=O)C(C)Sc1nc2cc(C(=O)OC)ccc2c(=O)n1-c1ccccc1 (stereo unspecified),-0.6,-0.2,1.6,.,-9.5,42.6*
COc1ccc(-c2noc(CSc3nc(-c4ccccc4)cc(=O)[nH]3)n2)cc1OC,1.0,2.3,0.8,19.0,3.4,51.6*
COc1ccc(-c2noc(CSc3nc(N)cc(=O)[nH]3)n2)cc1,1.0,5.4,.,-5.4,-8.1,.
COc1ccc(OC)c(NC(=O)CN(c2ccc(C(C)C)cc2)S(=O)(=O)c2c(C)noc2C)c1,-6.0,1.4,0.1,54.1*,-4.0,19.7
Cc1cc(OC(=O)c2ccccc2)n(CCC#N)n1,0.1,9.9,-0.2,102.5*,-0.9,-11.7
O=C(Nc1nnc(SCc2ccc(F)cc2)s1)c1ccc2c(c1)C(=O)N(c1ccccc1Cl)C2=O,1.9,2.8,-0.6,-5.5,-6.2,43.8*
CC(C)(Oc1ccc(Cl)cc1)C(=O)NC1=NN(c2ccccc2)C(=O)C1,-0.2,0.9,0.1,0.9,3.1,35.2*
CN(Cc1ccccc1)CC(O)COc1ccc(CNCCc2ccncc2)cc1 (stereo unspecified),-1.0,-5.3,-0.3,-3.7,4.1,-16.8
COC(=O)c1ccc(C(C(=O)NCc2ccccc2)N(Cc2ccco2)C(=O)c2cnccn2)cc1 (stereo unspecified),18.5*,6.4,-0.2,-5.8,1.8,6.0
SMILES,S1P4 ag,p97 ATPase inh,Redox H2O2 prof,S1P3 antagonist,S1P4 antag,Arbovirus inh
O=c1oc(/C=C/c2ccccc2)nc2sc3c(c12)CCC3,2.3,2.1,0.4,.,-15.7,66.2*
COc1ccc(CN(C(=O)c2cc3ccccc3oc2=O)C2CCCCC2)cc1OC,-3.8,-6.0,0.4,.,7.4,103.0*
O=C(Cc1ccc(Cl)c(Cl)c1)Nc1ccc2[nH]c(=O)[nH]c2c1,0.3,3.3,-1.9,-16.2,2.4,-0.9
CCOC(=O)c1ccc(N=c2sc(C(=O)OC)cc(=O)n2Cc2ccco2)cc1,-0.7,5.4,-1.1,-33.9,13.6,-27.3
Brc1ccc(-c2cnc(-c3cccs3)o2)cc1,2.2,-3.0,1.7,21.7,-35.8,12.8
Oc1ccc(Nc2nc(NCC3CCCO3)c3ccccc3n2)cc1 (stereo unspecified),-0.8,7.2,2.2,-37.0,-10.7,40.8*
O=S(=O)(NC1CCCCC1Oc1ccccc1)c1ccc(Cl)cc1 (stereo unspecified),-1.0,-3.5,-0.9,6.5,-16.7,-8.1
COc1ccccc1CC(=O)NCc1nn(-c2ccccc2)nc1C,2.5,-6.2,.,-8.9,-15.2,.
CCCCC(=O)NC(=S)Nc1c(C)cc(Br)cc1C,1.5,-4.9,-0.2,-2.8,-3.6,6.4
C/C(=N\NC(=O)c1ccc([N+](=O)[O-])cc1)c1cc2ccccc2oc1=O,-1.6,4.3,0.4,0.9,-4.2,15.5
Cc1ccccc1N=C1NN=C(c2ccccc2F)CS1,-1.3,-0.4,0.0,-13.3,-1.5,-13.2
O=C(CSCc1cccc(CSCC(=O)Nc2ccccc2)n1)Nc1ccccc1,2.0,-2.5,-0.2,.,0.7,0.3
CC(C)NC(=O)Cn1cc(C(=O)COc2ccccc2)c2ccccc21,1.5,-3.7,-0.7,-9.5,0.5,3.5
CC1(C)C=C(c2ccc(O)cc2)CC(C)(C)N1,20.0*,6.3,-0.1,15.7,13.9,-12.6
Cc1ccc(N2C(=O)C3CC(c4ccccc4)=C4C5C=CC(C6C(=O)N(c7ccc(C)cc7)C(=O)C56)C4C3C2=O)cc1 (stereo unspecified),-1.9,6.3,0.0,-9.4,-0.3,33.0*
COCCNC(=O)CSc1nc2cc3c(cc2c(=O)n1Cc1ccco1)OCO3,-1.4,-1.8,0.6,.,-1.6,0.9
O=[N+]([O-])c1ccc2c(c1)N([O-])C1(CCCCC1)[N+]2=O,1.6,5.8,.,-13.2,13.0,.
CC1CCc2c(sc(NC(=O)c3ccccc3C(=O)O)c2C#N)C1 (stereo unspecified),0.4,2.0,-0.3,-12.7,-1.8,59.1*
O=C(O)C1CC(O)CN1C(=O)c1ccco1 (stereo unspecified),-1.3,-0.4,1.1,.,-11.3,-4.1
CCCCCSc1nc2c(c(=O)[nH]c(=O)n2C)n1CCc1ccccc1,.,.,.,102.2*,.,-1.8
COc1ccccc1OCCCCOc1ccccc1C(C)=O,-2.5,5.3,0.1,6.3,-3.8,14.1
COc1ccc(CC(=O)N/N=C/c2cccn2-c2ccc([N+](=O)[O-])cc2)cc1OC,0.4,4.8,0.5,2.1,-17.4,1.6
c1csc(CCNc2ncnc3sc4c(c23)CCC4)c1,.,.,-1.4,94.4*,.,24.9
COC(=O)c1c(NC(=O)c2ccco2)sc2c1C(C(=O)OC)CC2 (stereo unspecified),1.1,-0.5,-0.1,54.5*,-14.6,2.0
